Test results from ChEMBL document CHEMBL1961873, “Compounds: GSK PKIS; Assays: Nanosyn kinase panel” (2012).

Legend:
[1] = system: Epidermal growth factor receptor (Homo sapiens), P00533 [T790M]; conditions: at 1 µM
[2] = system: Epidermal growth factor receptor (Homo sapiens), P00533 [L858R,T790M]; conditions: at 0.1 µM
[3] = system: Epidermal growth factor receptor (Homo sapiens), P00533 [L858R,T790M]; conditions: at 1 µM
[4] = biological target: Ephrin type-A receptor 2 (Homo sapiens) (UniProt P29317); conditions: at 0.1 µM
Chain of Ephrin type-A receptor 2 (Homo sapiens) (P29317 whole entry): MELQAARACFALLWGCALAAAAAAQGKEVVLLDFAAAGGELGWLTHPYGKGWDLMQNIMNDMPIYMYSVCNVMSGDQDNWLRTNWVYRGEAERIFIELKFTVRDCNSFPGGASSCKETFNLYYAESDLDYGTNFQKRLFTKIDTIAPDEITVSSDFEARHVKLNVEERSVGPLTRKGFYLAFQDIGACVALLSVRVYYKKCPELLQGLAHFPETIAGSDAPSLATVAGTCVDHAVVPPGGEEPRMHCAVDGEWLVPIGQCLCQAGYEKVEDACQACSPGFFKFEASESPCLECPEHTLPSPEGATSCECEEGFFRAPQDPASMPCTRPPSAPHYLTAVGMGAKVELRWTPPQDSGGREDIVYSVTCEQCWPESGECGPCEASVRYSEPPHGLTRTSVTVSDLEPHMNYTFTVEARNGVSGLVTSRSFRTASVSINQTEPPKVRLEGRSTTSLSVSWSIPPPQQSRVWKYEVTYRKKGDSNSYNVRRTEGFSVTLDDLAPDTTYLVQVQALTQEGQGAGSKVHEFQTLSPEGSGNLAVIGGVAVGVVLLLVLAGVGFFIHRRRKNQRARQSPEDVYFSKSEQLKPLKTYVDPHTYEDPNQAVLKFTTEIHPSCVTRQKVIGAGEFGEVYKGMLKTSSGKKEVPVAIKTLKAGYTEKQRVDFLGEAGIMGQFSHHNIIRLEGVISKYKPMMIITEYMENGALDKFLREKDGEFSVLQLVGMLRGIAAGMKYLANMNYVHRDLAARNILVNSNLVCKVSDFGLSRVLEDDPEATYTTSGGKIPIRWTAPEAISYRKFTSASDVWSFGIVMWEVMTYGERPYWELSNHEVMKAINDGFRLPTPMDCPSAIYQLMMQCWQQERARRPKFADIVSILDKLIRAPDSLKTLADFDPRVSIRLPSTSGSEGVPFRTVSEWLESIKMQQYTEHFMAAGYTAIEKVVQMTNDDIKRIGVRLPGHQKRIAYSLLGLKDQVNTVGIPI

[5] = biological target: Ephrin type-A receptor 2 (Homo sapiens) (UniProt P29317); conditions: at 1 µM
[6] = biological target: T1, Ephrin type-A receptor 3 (Homo sapiens) (UniProt P29320); conditions: at 0.1 µM
T1 sequence (whole entry): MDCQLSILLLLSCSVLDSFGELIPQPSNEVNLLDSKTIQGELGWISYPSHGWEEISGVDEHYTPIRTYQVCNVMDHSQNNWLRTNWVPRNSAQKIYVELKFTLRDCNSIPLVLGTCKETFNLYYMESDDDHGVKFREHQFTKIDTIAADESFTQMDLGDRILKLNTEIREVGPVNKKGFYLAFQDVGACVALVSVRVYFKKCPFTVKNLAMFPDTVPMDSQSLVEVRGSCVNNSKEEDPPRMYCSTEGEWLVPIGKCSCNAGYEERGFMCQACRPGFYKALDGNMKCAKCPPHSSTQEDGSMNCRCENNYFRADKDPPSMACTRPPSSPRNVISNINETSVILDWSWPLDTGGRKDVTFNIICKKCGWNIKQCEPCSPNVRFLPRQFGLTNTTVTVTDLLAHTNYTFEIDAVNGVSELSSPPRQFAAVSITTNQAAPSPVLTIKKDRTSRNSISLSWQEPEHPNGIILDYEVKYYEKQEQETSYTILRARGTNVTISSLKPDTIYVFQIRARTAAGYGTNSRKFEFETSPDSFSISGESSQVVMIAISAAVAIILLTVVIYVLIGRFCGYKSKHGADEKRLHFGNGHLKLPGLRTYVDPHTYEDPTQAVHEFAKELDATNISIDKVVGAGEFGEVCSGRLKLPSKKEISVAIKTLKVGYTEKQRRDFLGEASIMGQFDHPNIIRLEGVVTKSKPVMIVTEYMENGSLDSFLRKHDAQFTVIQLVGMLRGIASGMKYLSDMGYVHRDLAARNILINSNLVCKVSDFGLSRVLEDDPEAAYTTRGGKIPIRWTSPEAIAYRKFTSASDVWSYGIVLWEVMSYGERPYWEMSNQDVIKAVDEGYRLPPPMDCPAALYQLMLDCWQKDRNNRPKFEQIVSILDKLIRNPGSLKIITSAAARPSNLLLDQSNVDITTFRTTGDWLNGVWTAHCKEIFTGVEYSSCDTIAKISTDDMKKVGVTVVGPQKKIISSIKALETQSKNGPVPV

[7] = biological target: T1, Ephrin type-A receptor 3 (Homo sapiens); conditions: at 1 µM
[8] = biological target: Ephrin type-A receptor 4 (Homo sapiens) (UniProt P54764); conditions: at 0.1 µM
Chain of Ephrin type-A receptor 4 (Homo sapiens) (P54764 whole entry): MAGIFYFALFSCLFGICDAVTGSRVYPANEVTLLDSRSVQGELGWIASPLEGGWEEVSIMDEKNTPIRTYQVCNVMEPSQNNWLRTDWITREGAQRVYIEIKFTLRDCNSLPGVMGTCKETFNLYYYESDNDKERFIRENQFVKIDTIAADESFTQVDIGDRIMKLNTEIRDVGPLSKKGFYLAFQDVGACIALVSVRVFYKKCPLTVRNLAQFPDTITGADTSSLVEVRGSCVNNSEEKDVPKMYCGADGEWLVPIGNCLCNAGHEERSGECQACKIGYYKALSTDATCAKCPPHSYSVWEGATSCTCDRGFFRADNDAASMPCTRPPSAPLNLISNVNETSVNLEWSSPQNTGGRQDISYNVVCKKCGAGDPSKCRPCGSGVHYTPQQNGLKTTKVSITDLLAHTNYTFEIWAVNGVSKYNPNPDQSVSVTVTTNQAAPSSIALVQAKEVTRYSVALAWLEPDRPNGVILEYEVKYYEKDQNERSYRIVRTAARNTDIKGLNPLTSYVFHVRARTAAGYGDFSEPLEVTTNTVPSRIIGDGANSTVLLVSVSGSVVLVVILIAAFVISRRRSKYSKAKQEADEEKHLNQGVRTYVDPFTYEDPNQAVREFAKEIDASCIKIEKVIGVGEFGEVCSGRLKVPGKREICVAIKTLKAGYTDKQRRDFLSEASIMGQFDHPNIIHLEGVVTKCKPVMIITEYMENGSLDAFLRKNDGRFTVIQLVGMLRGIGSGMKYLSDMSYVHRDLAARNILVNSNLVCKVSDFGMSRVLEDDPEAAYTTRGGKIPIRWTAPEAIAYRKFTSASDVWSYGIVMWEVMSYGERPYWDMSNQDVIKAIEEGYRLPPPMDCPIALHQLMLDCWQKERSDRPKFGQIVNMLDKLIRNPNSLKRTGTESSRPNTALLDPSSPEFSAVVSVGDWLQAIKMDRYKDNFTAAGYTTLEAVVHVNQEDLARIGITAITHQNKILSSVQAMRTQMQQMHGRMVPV

[9] = biological target: Ephrin type-A receptor 4 (Homo sapiens) (UniProt P54764); conditions: at 1 µM
[10] = biological target: T2, Ephrin type-B receptor 2 (Homo sapiens) (UniProt P29323); conditions: at 0.1 µM;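 also: reported as mean inhibition of EPHB2, from the GSK PKIS dataset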
T2 sequence (whole entry): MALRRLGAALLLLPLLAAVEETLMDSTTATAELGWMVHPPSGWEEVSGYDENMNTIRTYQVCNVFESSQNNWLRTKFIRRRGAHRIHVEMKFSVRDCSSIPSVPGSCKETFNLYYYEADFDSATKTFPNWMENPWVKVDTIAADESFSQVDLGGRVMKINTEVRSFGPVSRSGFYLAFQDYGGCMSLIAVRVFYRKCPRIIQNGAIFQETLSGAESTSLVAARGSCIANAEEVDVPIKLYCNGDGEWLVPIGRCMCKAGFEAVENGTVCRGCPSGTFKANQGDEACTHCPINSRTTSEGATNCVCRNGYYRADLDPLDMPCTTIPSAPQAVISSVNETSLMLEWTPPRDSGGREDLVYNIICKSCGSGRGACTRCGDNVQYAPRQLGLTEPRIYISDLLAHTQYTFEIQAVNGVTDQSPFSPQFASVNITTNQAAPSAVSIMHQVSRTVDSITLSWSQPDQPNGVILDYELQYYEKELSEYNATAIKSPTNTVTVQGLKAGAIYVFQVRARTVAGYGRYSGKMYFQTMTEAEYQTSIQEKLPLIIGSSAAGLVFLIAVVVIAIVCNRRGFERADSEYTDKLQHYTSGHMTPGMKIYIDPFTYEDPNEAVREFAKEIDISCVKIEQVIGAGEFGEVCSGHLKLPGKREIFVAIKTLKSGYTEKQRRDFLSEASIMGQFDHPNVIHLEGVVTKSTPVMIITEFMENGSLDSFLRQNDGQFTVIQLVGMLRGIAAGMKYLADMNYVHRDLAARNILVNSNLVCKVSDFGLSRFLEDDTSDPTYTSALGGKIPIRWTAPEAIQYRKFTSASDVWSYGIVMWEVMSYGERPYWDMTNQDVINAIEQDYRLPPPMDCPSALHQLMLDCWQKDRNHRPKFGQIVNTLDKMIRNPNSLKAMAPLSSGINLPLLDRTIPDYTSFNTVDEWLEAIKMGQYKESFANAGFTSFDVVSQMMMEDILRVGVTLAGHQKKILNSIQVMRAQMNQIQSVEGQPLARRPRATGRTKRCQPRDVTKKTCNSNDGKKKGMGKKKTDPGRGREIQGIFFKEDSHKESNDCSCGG

Chain of Epidermal growth factor receptor (Homo sapiens), P00533 [L858R,T790M] (P00533 whole entry T790M/L858R, looked up): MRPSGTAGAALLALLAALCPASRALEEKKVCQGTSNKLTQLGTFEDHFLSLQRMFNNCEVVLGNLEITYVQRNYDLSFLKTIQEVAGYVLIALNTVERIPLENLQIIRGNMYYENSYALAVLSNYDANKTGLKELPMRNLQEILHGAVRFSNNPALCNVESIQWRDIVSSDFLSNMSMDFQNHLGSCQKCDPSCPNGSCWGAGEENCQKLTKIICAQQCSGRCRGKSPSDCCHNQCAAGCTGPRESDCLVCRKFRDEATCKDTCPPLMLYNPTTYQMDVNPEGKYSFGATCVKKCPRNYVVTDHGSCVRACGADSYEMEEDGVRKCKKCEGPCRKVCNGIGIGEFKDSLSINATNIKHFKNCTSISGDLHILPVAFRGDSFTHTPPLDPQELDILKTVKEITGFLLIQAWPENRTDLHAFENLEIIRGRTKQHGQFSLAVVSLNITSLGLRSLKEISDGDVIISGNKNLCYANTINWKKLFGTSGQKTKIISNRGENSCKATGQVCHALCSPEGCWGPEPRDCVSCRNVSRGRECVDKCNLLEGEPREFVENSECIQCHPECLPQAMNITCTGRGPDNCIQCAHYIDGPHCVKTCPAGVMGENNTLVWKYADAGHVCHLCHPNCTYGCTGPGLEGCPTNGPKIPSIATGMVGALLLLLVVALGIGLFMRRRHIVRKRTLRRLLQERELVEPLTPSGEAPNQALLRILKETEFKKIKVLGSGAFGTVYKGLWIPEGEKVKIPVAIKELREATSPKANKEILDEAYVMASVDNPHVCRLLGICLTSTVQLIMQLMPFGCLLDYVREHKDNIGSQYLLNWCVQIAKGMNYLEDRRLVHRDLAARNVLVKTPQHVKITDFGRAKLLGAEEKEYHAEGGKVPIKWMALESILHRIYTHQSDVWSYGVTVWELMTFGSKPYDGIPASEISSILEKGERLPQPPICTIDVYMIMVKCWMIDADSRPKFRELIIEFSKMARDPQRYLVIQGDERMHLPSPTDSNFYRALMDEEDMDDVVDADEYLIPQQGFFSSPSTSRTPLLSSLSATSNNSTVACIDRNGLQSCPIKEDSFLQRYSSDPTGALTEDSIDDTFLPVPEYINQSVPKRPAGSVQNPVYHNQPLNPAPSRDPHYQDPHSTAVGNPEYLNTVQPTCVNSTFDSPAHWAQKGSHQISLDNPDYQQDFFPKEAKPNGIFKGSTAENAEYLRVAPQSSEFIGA
Chain of Epidermal growth factor receptor (Homo sapiens), P00533 [T790M] (P00533 whole entry T790M): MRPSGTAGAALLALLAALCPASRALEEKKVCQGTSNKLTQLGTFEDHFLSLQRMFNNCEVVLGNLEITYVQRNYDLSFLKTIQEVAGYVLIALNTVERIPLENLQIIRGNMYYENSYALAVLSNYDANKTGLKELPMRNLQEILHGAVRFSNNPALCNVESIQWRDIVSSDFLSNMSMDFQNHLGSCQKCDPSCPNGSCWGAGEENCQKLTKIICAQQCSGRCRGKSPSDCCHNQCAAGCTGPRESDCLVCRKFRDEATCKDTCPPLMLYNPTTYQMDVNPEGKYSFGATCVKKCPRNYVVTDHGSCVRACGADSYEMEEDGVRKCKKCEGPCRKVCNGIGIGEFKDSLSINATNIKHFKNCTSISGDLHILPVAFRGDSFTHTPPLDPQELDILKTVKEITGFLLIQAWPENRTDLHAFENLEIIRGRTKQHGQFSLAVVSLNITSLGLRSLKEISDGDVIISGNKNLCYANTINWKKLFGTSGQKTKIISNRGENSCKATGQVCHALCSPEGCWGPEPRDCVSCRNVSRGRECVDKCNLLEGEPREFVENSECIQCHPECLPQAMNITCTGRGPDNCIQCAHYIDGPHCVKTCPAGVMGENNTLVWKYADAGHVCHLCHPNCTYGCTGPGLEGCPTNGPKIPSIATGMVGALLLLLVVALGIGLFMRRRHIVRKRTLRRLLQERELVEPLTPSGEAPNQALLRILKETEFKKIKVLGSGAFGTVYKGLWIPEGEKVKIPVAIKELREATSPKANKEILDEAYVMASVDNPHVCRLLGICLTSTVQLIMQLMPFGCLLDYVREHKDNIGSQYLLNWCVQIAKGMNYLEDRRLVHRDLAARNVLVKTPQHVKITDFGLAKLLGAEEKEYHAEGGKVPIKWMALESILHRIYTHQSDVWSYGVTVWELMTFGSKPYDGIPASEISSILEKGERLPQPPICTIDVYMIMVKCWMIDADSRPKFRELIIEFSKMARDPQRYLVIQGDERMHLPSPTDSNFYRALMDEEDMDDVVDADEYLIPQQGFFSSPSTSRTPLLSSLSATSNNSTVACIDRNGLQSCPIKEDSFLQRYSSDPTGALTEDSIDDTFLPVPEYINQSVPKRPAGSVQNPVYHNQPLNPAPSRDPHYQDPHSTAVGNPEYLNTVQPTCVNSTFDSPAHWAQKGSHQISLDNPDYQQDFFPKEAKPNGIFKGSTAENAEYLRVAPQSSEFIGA

SMILES	inhibition [1]	inhibition [2]	inhibition [3]	inhibition [4]	inhibition [5]	inhibition [6]	inhibition [7]	inhibition [8]	inhibition [9]	inhibition [10]
NC(=O)Cc1ccccc1Oc1nccc(-c2c(-c3ccc(F)cc3)ncn2C2CCNCC2)n1	0.65%	0.76%	4.08%	-0.02%	-0.27%	2.08%	3.17%	5.89%	-0.14%	6.12%
O=C(Nc1n[nH]c2cc(-c3cc(F)ccc3F)ccc12)C1CC1	1.25%	3.1%	2.41%	-2.28%	-0.08%	1.66%	4.19%	5.23%	3.94%	6.32%
O=C1NC(=O)C(c2cccc(Cl)c2)=C1Nc1ccc(Cl)c(C(=O)O)c1	4.13%	0.67%	2.52%	0.74%	0.86%	5.42%	4.05%	8.74%	7.75%	5.83%
COc1cc2ncn(-c3cc(OCc4ccccc4C(F)(F)F)c(C(C)=O)s3)c2cc1OC	0.97%	-1.84%	0.68%	1.98%	2.23%	1.78%	4.66%	5.55%	10.6%	5.43%
NCc1ccc(-n2c(-c3nonc3N)nc3cnccc32)cc1	3.16%	4.81%	5.05%	0.49%	0.85%	7%	4.64%	9.54%	5.62%	6.63%
COc1cccc(-n2cnc3c(N/N=C/c4ccncc4)ncnc32)c1	5.78%	-1.35%	6.65%	-0.82%	0.55%	-3.39%	-0.79%	3.18%	25.6%	2.42%
COc1ccc(-c2ccc3c(NC(=O)C4CC4)n[nH]c3n2)cc1	4.06%	-0.83%	5.32%	0.96%	0.05%	2.4%	3.41%	6.38%	10.4%	1.78%
C[C@@H](Oc1cc(-n2cnc3ccc(OC4CCN(C)CC4)cc32)sc1C(N)=O)c1ccccc1Cl	1.48%	1.1%	6.15%	-2.62%	-3.66%	-0.17%	-0.53%	7.06%	9.83%	7.8%
NS(=O)(=O)c1ccc(Nc2cc(-c3ccc(O)c(F)c3)n[nH]2)cc1	-0.95%	-2.9%	-4.28%	-1.33%	-1.33%	-4.5%	-0.8%	-6.46%	-5.56%	-3.09%
Cc1ccc(NC(=O)c2ccoc2)cc1-c1ccc(C(=O)NCC2CC2)cc1	0.9%	2.36%	1.46%	0.92%	-0.44%	1.99%	2.02%	5.05%	6.13%	2.46%
COC(=O)Nc1nc2ccc(Sc3ccc(NC(=O)Nc4cc(C(F)(F)F)ccc4F)cc3)cc2[nH]1	0.47%	4.21%	1.97%	25.8%	89.6%	9.91%	34.5%	49.5%	81.6%	43.4%
NC(=O)c1ccc(Oc2nccc(-c3c(-c4ccc(F)cc4)ncn3C3CCNCC3)n2)cc1	4.36%	3.71%	1.81%	2.58%	1.73%	2.37%	5.3%	8.5%	11%	8.08%
Fc1ccc(-c2c(-c3ccncc3)nc3n2CCS3)cc1	1.49%	2.41%	2.54%	-5.85%	-4.53%	-0.6%	0.35%	6.26%	8.11%	1.66%
CCc1nccc2c1nc(-c1nonc1N)n2CC	-1.27%	-0.81%	1.48%	0.61%	0.69%	-0.26%	1.46%	0.87%	-5.92%	-5.8%
c1ccc(-c2n[nH]cc2-c2ccnc(-c3ccc(OCCN4CCOCC4)cc3)c2)nc1	-0.63%	1.82%	-2.02%	4.75%	2.42%	-1.39%	-0.22%	-5.11%	-9.05%	0.38%
COc1cc2ncn(-c3cc(OCc4cccs4)c(C(N)=O)s3)c2cc1OC	5.88%	-0.25%	5.43%	-1.31%	-1.86%	-2.47%	0.85%	8.34%	19.3%	7.38%
Nc1nccc(-c2c(-c3ccc(F)cc3)ncn2C2CCC(O)CC2)n1 (stereo not given)	0.86%	1.94%	15.4%	0.36%	2.11%	-4.93%	-1.48%	-4.75%	14.5%	7.37%
